Source: PubChem BioAssay
An excerpt weighted towards active compounds, which were near 0.77% of everything screened.
Mtb RmlCD inh – M. tuberculosis RmlC/RmlD inhibition; RmlC+RmlD coupled enzyme assay, percent inhibition; primary screen in compound mixtures; AID 1533; P9WH09+P9WH11; inhibition, % at 3.6 µM; 0.03% of 160,000 active; in the data active = inhibition mostly above about 34%, no sharp cut-off
Target sequence (P9WH09 whole entry, looked up): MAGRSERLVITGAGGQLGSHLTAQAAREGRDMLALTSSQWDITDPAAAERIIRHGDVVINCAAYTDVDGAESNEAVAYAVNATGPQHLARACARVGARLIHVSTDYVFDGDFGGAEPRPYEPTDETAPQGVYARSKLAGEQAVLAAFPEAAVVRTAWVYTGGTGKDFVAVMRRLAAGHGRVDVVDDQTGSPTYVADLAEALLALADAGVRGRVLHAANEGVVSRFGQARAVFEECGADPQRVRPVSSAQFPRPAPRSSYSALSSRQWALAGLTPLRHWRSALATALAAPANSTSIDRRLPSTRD
Target sequence (P9WH11 whole entry, looked up): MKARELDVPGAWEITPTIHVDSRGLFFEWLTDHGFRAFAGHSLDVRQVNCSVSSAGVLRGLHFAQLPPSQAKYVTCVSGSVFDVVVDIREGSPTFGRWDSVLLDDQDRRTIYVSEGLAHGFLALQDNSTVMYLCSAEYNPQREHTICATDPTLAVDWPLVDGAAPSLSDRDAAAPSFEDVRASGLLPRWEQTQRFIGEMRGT
RecA intein inh – Mtb RecA intein splicing inhibition. inhibition, % (no concentration beside the values). AID 2221. 0.75% of 290,000 active. P9WHJ3. cell-free RecA intein splicing, fluorescence; in the data active = inhibition above about 30%
GFP chromophore – counter-screen GFP chromophore formation inhibition; shares compounds with RecA intein inh; cell-free GFP chromophore formation, fluorescence; 83% of 2,100 active; AID 434968; EC50, µM; call rule not given here
Of the large screens only hits and unclear results are named; the others gave an inactive call (follow-up assays come after a bar, where shown).

Cn1c(SCc2ccccc2)nc2ccsc2c1=O	none
Cc1cc2cc(CCNC(=O)c3c(-c4ccccc4Cl)noc3C)c(=O)[nH]c2cc1C	none (no result: Mtb RmlCD inh)
COc1cccc(OC)c1C(=O)NC(=O)NNc1cc(C(F)(F)F)cc(C)n1	none (no result: Mtb RmlCD inh)
COc1ccc(C2=Nc3ccc(C)cc3C(c3ccccc3)N2CC(=O)NN)cc1 (stereo not given)	none
CCOC(=O)c1c(C)[nH]c(N=Nc2ccccc2C)c1C	none (no result: Mtb RmlCD inh)
COc1ccc(CCNC(=O)[C@@H](NC(N)=O)C(C)C)cc1	none
Cc1[nH]nc2c1C1(CCN(Cc3ccccc3)CC1)C(C#N)=C(N)O2	RecA intein inh 85 | GFP chromophore 14
O=C(CSc1ccccc1)NC1=NCCS1	none
CC1Nc2ncnc(N3CCN(c4ccccc4)CC3)c2N(Cc2ccccc2)C1=O (stereo not given)	none (no result: Mtb RmlCD inh)
Cc1[nH]nc2c1C(CC(C)C)C(C#N)=C(N)O2 (stereo not given)	RecA intein inh 72 | GFP chromophore 21
O=C1NC(=Nc2cccc(Cl)c2)SC1Cc1cccc(Cl)c1Cl (stereo not given)	none
Cc1ccc(-c2csc(N(CCO)CCCn3c(C(F)(F)F)nc4ccccc43)n2)cc1	none (no result: Mtb RmlCD inh)
O=C(CSCc1ccccc1Cl)N/N=C/c1ccco1	none
O=C(CN1C(=O)c2cccc3cccc1c23)Nc1cccnc1	none (no result: Mtb RmlCD inh)
O=C(CSc1nnc(-c2c[nH]c3ccccc23)o1)N(Cc1ccccc1)c1ccc(F)cc1	none
COc1ccccc1N=Nc1c(C)[nH]n(-c2ccccc2)c1=O	none (no result: Mtb RmlCD inh)
Cc1nn(CC(=O)Nc2c(F)c(F)cc(F)c2F)c(=O)c2cccn12	none (no result: Mtb RmlCD inh)
O=C(O)c1cc2cc(Cl)cc(Cl)c2oc1=O	none
COc1ccc(C2C(C#N)=C(N)OC3=C2C(=O)CC(C)(C)C3)cc1Cn1nc(C)c([N+](=O)[O-])c1C (stereo not given)	none
O=C(O)c1ccc(-n2ccnc2)c([N+](=O)[O-])c1	none (no result: Mtb RmlCD inh)
Cc1[nH][nH]c(=O)c1C(c1cc2c(cc1Br)OCO2)c1c(C)[nH][nH]c1=O	RecA intein inh 95 | GFP chromophore 0.72
CCOC(=O)N1C(=O)[C@@](c2ccc(Cl)cc2)(C(C)C)N1C(=O)OCC	RecA intein inh 49 (no result: Mtb RmlCD inh) | GFP chromophore 33
COC(=O)CN1C(c2ccc(Cl)cc2)=Nc2ccc(Cl)cc2C1c1ccccc1 (stereo not given)	RecA intein inh 32 | GFP chromophore inactive
CCN(CC)C(=O)CSc1nc(O)c(Cc2ccc(OC)cc2)c(=O)[nH]1	none (no result: Mtb RmlCD inh)
CC1=NN(Cc2ccccc2)C(=O)C1C(c1ccncc1)C(C#N)C#N (stereo not given)	RecA intein inh 68 | GFP chromophore 18
O=C(c1nnsc1S(=O)c1ccc(Cl)cc1)N1CCOCC1 (stereo not given)	none
O=C(NCc1cccc(F)c1)c1noc2c1CCCC2	none
CCCCCc1cc(=O)oc2c(C(CCN3CCCC(C)C3)c3cc(OC)c(OC)c(OC)c3)c(OC)cc(OC)c12 (stereo not given)	none
CN=C(Nc1cc(C)nn1CCC#N)c1ccccc1	none
CCOC(=O)C1=C(Cc2ccc(F)cc2)C(=O)c2ccccc2C1=O	none
Cc1nn(C(=O)c2cccnc2)c(C)c1Sc1ccccc1	none
CCn1c(-c2ccc[nH]c2=O)nc2ccccc21	none (no result: Mtb RmlCD inh)
O=[N+]([O-])C(/C=C(/Cl)[N+](=O)[O-])=C(N1CCCCC1)N1CCCCC1	RecA intein inh 49 | GFP chromophore 20
CC(C)n1c(NCCO)nc2ccccc21	none (no result: RecA intein inh)
Cc1cc(OC(=O)c2ccccc2)n(CCC#N)n1	RecA intein inh 85 | GFP chromophore 11
CNc1ccc2nc3ccccc3[n+](C)c2c1	RecA intein inh 45 (no result: Mtb RmlCD inh) | GFP chromophore 17
O=C1/C(=C/c2ccc(F)cc2)SC(=S)N1CC(=O)N1CCCCC1c1cccnc1 (stereo not given)	RecA intein inh 38 (no result: Mtb RmlCD inh) | GFP chromophore inactive
O=C(/C=C/c1ccccc1[N+](=O)[O-])N1CCCCC1	none
Oc1ccc(N=Cc2ccc(-c3cccs3)s2)cc1	RecA intein inh 45 | GFP chromophore inactive
Cc1ccc2c(c1)c1c3n2CCN(C(=O)CCl)C3CCC1 (stereo not given)	RecA intein inh 73 (no result: Mtb RmlCD inh) | GFP chromophore 7.3
CCOC(=O)C1=NN(N=O)C2(CC(=O)N(c3cc(C)cc(C)c3)C2=O)C1 (stereo not given)	none
Cc1nn(-c2ccccc2)c(Cl)c1CN(C(=O)CCl)c1ccc(Cl)cc1	RecA intein inh 88 | GFP chromophore 2.2
C=CCN(CC=C)c1cnn(-c2nc3ccccc3[nH]2)c(=O)c1Cl	none
Nc1cc(N)c(OCC(F)(F)F)cc1OCC(F)(F)F	RecA intein inh 92 | GFP chromophore 7.6
N#CCSc1nccc(/C=C/c2ccccc2)n1	none
COc1ccccc1S(=O)(=O)Nc1cccc(-c2nnc3n2CCCCC3)c1	none
CCS(=O)(=O)C1=NSC2=NC(=O)/C(=C\c3ccc(OC(=O)c4ccco4)cc3)C(=N)N21	none (no result: Mtb RmlCD inh)
CCOC(=O)c1c(NC(=O)CN2CCCCC2)sc(CN(C)C)c1-c1ccccc1	none
O=C(N/N=C/c1ccc(OCc2ccccc2)cc1)c1ccncc1	none (no result: Mtb RmlCD inh)
CC(C)C[C@H](N)c1nnc(SCC(=O)Nc2ccc(Br)cc2)o1	none (no result: Mtb RmlCD inh)
CCC(c1nnnn1C(C)(C)CC)N1CCN(c2ccccc2F)CC1 (stereo not given)	none
COc1cc2c(cc1OC)-c1c(OC)c(OC)cc3c1[C@H](C2)N(C)CC3	RecA intein inh 34 (no result: Mtb RmlCD inh) | GFP chromophore 22
CCN(CC)S(=O)(=O)c1ccc(OC)c(NC(=O)CCS(=O)(=O)Cc2ccccc2)c1	none (no result: Mtb RmlCD inh)
O=C(Nc1ccc(N2CCOCC2)cc1)c1cnsn1	none
O=C(NC(=S)NNC(=O)c1ccccc1O)c1ccco1	RecA intein inh 36 | GFP chromophore inactive
CC(C)CCn1c(N2CCOCC2)nc2c1c(=O)n(CC(N)=O)c(=O)n2C	none (no result: Mtb RmlCD inh)
Cc1ccc(S(=O)(=O)N2CCCCC2)cc1NC(=O)CSc1ncnc2ccccc12	none
CC(C)(C)NCC(=O)c1c[nH]c2ccccc12	none
Cc1[nH]nc2c1C1(CCOCC1)C(C#N)=C(N)O2	RecA intein inh 78 | GFP chromophore 13
CCOC(=O)N1C(=O)[C@](c2ccc(Cl)cc2)(C(C)C)N1C(=O)OCC	RecA intein inh 34 (no result: Mtb RmlCD inh) | GFP chromophore 3.5
COc1ccc(/C(=N/OC(C)=O)c2nccc3cc(OC)c(OC)cc23)cc1OC	RecA intein inh 31 | GFP chromophore inactive
CC1=NN(Cc2ccccc2)C(=O)C1C(c1ccccc1)C(C#N)C#N (stereo not given)	RecA intein inh 88 (no result: Mtb RmlCD inh) | GFP chromophore 8.7
CCOC(=O)NC(=O)C(=CNNc1ncc(C(F)(F)F)cc1Cl)C(=O)NC(=O)OCC	none
CCc1ccc(Nc2n[n+](-c3ccccc3)c(-c3c(Cl)cccc3Cl)s2)cc1	RecA intein inh 49 (no result: Mtb RmlCD inh) | GFP chromophore 16
CC1=NN(Cc2ccccc2)C(=O)C1C(c1ccc(Cl)cc1)C(C#N)C#N (stereo not given)	RecA intein inh 80 | GFP chromophore 6.2
N/C(=N\c1nc2c(c(=O)[nH]1)CCC2)Nc1cccc(Cl)c1	none
